From PubChem
The list is not random: actives were taken first. Their share in the collection is about 18%.
DT40 TDP1 CPT: DT40-hTDP1 cell growth loss with CPT; chicken DT40 Tdp1-/-;hTDP1 cells + 20 nM CPT, ATP luminescence, 48 h; Potency, µM (titrated, usually from 46.2 µM), without a hit: at the top dose activity change, negative = growth inhibition, usual class: inhibitors; 420,000 compounds, 12% hits; AID 686979; further: nearly all actives have a fitted effect of over 55% in size
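Cell growth measured by CellTiter-Glo luminescence after a minimum 48 h, 37 C compound exposure with 20 nM CPT in Tdp1-knockout DT40 cells stably expressing hTDP1, seeded 400/well; qHTS titration format.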
VDR inh: vitamin D3 receptor (human) inhibition | Potency, µM, inactives show max response, negative = inhibition, actives largely listed as inhibitors | 400,000 compounds, 0.93% hits | VDR-SRC2-3 peptide fluorescence polarization, 2 h | P11473 | AID 504847
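VDR–SRC2-3 interaction, FP format. Cmpds 23 nl via pintool, brief spin, 2 h ambient incubation.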
GCN5L2 inh: blocks human GCN5L2 histone acetyltransferase; Q92830; GCN5L2 HAT assay, ThioGlo1 CoA-SH fluorescence; Potency, µM (doses to about 58.9 µM), for inactives: top-dose activity change, negative = inhibition, most hits filed as inhibitors; 390,000 compounds, 0.21% hits
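Preincubate 20nM GCN5L2 with compound 15 min, RT → add 50uM ThioGlo1 + 75uM H3(1-25) + 70uM acetyl-CoA → read fluorescence 0 and 20 min. Primary qHTS; fluorescent artifacts likely.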
TDP1 inh: inhibitors of human tyrosyl-DNA phosphodiesterase TDP1 | Q9NUW8 | 350,000 compounds, 0.28% hits | recombinant TDP1, AlphaScreen DNA substrate cleavage | AID 485290 | Potency, µM (top dose mostly 130 µM), without a hit: at the top dose activity change, negative = inhibition, hits mostly inhibitors; further: nearly all actives have a fitted effect of over 40% in size
Target sequence (Q9NUW8 whole entry, looked up): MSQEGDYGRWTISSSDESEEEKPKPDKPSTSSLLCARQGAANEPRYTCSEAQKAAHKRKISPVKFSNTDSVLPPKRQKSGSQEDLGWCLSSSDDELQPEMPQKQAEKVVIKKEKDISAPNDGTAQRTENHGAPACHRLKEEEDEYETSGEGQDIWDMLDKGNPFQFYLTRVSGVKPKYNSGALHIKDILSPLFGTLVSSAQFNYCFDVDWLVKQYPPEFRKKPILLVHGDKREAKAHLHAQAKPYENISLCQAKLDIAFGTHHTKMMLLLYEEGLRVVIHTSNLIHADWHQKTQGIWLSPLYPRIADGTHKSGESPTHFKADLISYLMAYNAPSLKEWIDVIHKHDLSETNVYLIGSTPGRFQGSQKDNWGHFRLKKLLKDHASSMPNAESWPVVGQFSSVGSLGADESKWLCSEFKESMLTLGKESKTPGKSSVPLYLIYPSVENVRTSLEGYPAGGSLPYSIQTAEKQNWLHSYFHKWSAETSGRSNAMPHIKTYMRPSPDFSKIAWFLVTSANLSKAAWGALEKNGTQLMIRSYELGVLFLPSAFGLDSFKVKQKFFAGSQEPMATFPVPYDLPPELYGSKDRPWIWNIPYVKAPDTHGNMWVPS
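Recombinant human Tdp1 (E. coli-expressed, 1 nM final) preincubated with compounds 15 min at room temperature, then 5'-biotin/3'-phosphotyrosine-FITC DNA substrate (15 nM final) added for 5 min. AlphaScreen beads (10 ug/ml final) added 10 min; cleavage lowers signal.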
PLK1 PBD inh: blocks phosphopeptide binding to human PLK1 polo-box domain; 360,000 compounds, 2.8% hits; P53350; Plk1 PBD binding of FITC phosphopeptide, fluorescence polarization; Potency, µM, for inactives: max response, negative = inhibition, hits mostly inhibitors; further: series mostly up to about 57 µM; nearly all actives have a fitted effect of over 65% in size
TDP1 cell noCPT: qHTS for Inhibitors of human tyrosyl-DNA phosphodiesterase 1 (TDP1): qHTS in cells in absence of CPT | DT40 Tdp1-/- hTDP1 cells, no CPT, ATP luminescence, 48 h | 420,000 compounds, 15% hits | Potency, µM (top dose mostly 46.2 µM), without a hit: top-dose activity change, negative = growth inhibition, hits mostly inhibitors; further: nearly all actives have a fitted effect of over 55% in size
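Readout: luminescence from CellTiter-Glo after 30 min in the dark at RT. Cells: DT40 Tdp1-/- with stable hTDP1, 400/well. Exposure: compounds alone, ≥48 hr, 37 °C.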
TbPYK confirm: confirmation of Trypanosoma brucei pyruvate kinase inhibitors | shares compounds with PLK1 PBD inh | recombinant TbPYK, Kinase-Glo ATP luminescence | Potency, µM (series often up to 76.9 µM), inactives show at the highest dose activity change, negative = inhibition, actives largely listed as inhibitors | 890 compounds, 67% hits; further: nearly all actives have a fitted effect of over 70% in size
TbPYK ADP-Glo: orthogonal confirmation of Trypanosoma brucei pyruvate kinase inhibitors. Potency, µM (series often up to 76.9 µM), for the others: at the top dose activity change, negative = inhibition, hits mostly inhibitors. recombinant TbPYK, ADP-Glo luminescence, 60 min. shares compounds with PLK1 PBD inh. 890 compounds, 62% hits; further: nearly all actives have a fitted effect of over 75% in size
Numbers without * were called inactive; ? = inconclusive; / = no result given; [ ] = dose if it differs, or a comment. The call rests on the fitted dose curve; in most records, active means well fitted curve in the direction sought with a large enough effect; inconclusive means small, poorly fitted or top-dose-only effect, or another doubt; inactive means no such curve, though single readings can be large; an effect the other way counts as inactive or inconclusive. On the % scale 0 is the no-effect control and ±100 the full control effect; potency means the concentration at half of the fitted maximal effect.

SMILES	DT40 TDP1 CPT	VDR inh	GCN5L2 inh	TDP1 inh	PLK1 PBD inh	TDP1 cell noCPT	TbPYK confirm	TbPYK ADP-Glo
COCCN=C1NN=C(c2ccc(C)c([N+](=O)[O-])c2)CS1	?	?	-1.9%	8.3%	26.7µM*	?	?	?
c1ccc2c(NC3CCNCC3)nc(-c3ccoc3)nc2c1	-2.7%	-0.6%	-13.3%	/	/	-2.8%	/	/
CC1CC=CC2C1C(=O)N(Cc1ccccc1)C2c1ccc2ccccc2c1 (stereo unspecified)	/	-24.8%	/	1.5%	/	/	/	/
CC(=O)C(Sc1nn(C)c(=S)s1)C(=O)Nc1ccccc1 (stereo unspecified)	-3.2%	79.4µM*	?	8.2%	26.7µM*	?	20µM*	28.2µM*
Cc1ccnc(NC(=O)c2ccc(Cl)c(NC(=O)c3ccccc3C)c2)c1	?	-7.1%	3.0%	7.1%	1.5%	?	/	/
CCN(CC(=O)Nc1cccc(OC)c1)CC(=O)Nc1ccc(C)cc1Cl	?	11.9%	-0.7%	-5.0%	-6.3%	?	/	/
C=CCNC(=S)NNC(=O)c1cccn(Cc2ccc(Cl)cc2Cl)c1=O	16.4µM*	-5.0%	?	5.9%	-15.8%	?	0.891µM*	2.82µM*
O=C(Nc1ccc(F)cc1)OCCOc1ccc([N+](=O)[O-])cc1	-14.5%	5.7%	-1.2%	-2.5%	0.7%	?	/	/
O=C(Cc1ccccc1)N1CCN=C1SCc1ccc([N+](=O)[O-])cc1	?	5.2%	0.4%	2.7%	-9.8%	?	/	/
NC(=O)c1ncn([C@@H]2O[C@H](CNCc3cccc(OC4CCCC4)c3)[C@@H](O)[C@H]2O)n1	-11.7%	-9.4%	/	/	-1.7%	-16.4%	/	/
C=CCOc1ccc(/C=C2/C(=O)ON=C2C)cc1OC	?	-14.2%	27.2%	/	2.38µM*	?	12.6µM*	?
CCOc1ccc(S(=O)(=O)N(C(=O)c2ccco2)c2cc3sc(=O)oc3c3ccccc23)cc1	18.4µM*	31.6µM*	?	10.5%	?	?	?	?
Cc1cc(NC(=O)CCCN2C(=O)c3cccc4cccc(c34)C2=O)no1	1.5%	-19.8%	-1.0%	2.5%	-9.6%	-11.1%	/	/
CCOC(=O)C(C)(C)N(Cc1ccccc1C)S(=O)(=O)c1ccc(Cl)c([N+](=O)[O-])c1	?	-14.8%	-7.6%	7.9%	-10.1%	11.6µM*	2.6%	2.1%
CC1=CC(=O)C(Sc2ccc(C)cc2)=CC1=O	1.84µM*	/	/	/	0.844µM*	1.64µM*	1.26µM*	2.51µM*
COC(=O)COc1ccc(C2Nc3c(Cl)ccc(C(=O)O)c3C3C=CCC32)cc1 (stereo unspecified)	0.0%	?	-22.7%	/	21.2µM*	-19.9%	?	?
Cc1cc(C)n(C(=O)CN(C)S(=O)(=O)c2ccc([N+](=O)[O-])cc2)n1	-10.1%	6.3%	1.7%	/	-15.3%	2.1%	/	/
COCC(C)N=C1NN=C(c2c[nH]c3ccccc23)CS1 (stereo unspecified)	-16.3%	-6.8%	-4.0%	-5.3%	-10.6%	-21.0%	/	/
c1ccc(Cc2nn3c(C4COc5ccccc5O4)nnc3s2)cc1 (stereo unspecified)	?	-44.1%	?	0.0%	21.2µM*	?	?	?
CCCN1CNc2c(c(=O)[nH]c(=S)n2CCc2cccc(C)c2)C1	?	16.3%	/	0.0%	/	?	/	/
CCC(CC)C(=O)Nc1cccc(C(=O)NCc2ccco2)c1	-23.2%	-4.2%	-24.1%	-12.6%	-6.0%	?	-7.8%	-15.3%
O=C(O)C1CCc2sc3[nH]c(=S)n(-c4ccccc4)c(=O)c3c21 (stereo unspecified)	21.7%	-15.9%	-16.7%	/	?	17.5%	2µM*	3.16µM*
COc1ccc(CCNC(=O)CNS(=O)(=O)c2ccc(F)c(Cl)c2)cc1OC	5.7%	-17.0%	-10.4%	/	-4.0%	-3.7%	/	/
N#Cc1c(NC(=O)CCC(=O)O)sc2c1CCCCC2	13.4%	0.2%	3.3%	/	26.7µM*	-0.1%	?	?
Cc1ccc(NC(=O)c2ccc3c(c2)C(=O)N(CC2CCCO2)C3=O)cc1C (stereo unspecified)	-0.3%	16.4%	-1.8%	6.0%	-4.9%	-26.8%	/	/
SMILES	DT40 TDP1 CPT	VDR inh	GCN5L2 inh	TDP1 inh	PLK1 PBD inh	TDP1 cell noCPT	TbPYK confirm	TbPYK ADP-Glo
CC(C)(C)c1cc(C(=S)N2CCN(CCO)CC2)cc(C(C)(C)C)c1O	?	39.8µM*	-13.5%	6.8%	9.47µM*	?	3.55µM*	7.94µM*
CC1(C)Cc2c(c(N3CCOCC3)nc3sc(C(=O)Nc4cccc(Cl)c4)c(N)c23)CO1	18.4µM*	-6.6%	-2.1%	6.3%	?	?	1.12µM*	3.55µM*
CCCC(C)c1nnc(NC(=O)c2cc(C(=O)OC)cc([N+](=O)[O-])c2)s1 (stereo unspecified)	-24.6%	50.1µM*	-21.6%	0.0%	5.97µM*	?	3.55µM*	14.1µM*
Cc1cccc(OCC(O)CN2CCNCC2)c1 (stereo unspecified)	-22.4%	0.7%	-3.7%	6.8%	7.1%	9.0%	/	/
COc1ccccc1-c1cc(C(=O)N/N=C/c2ccc(C)o2)c2ccccc2n1	?	-6.7%	?	4.8%	-9.9%	?	/	/
Cc1ccccc1CN(CC(=O)Nc1cccc([N+](=O)[O-])c1)S(=O)(=O)c1ccc(Cl)cc1	?	11.8%	-2.9%	2.8%	-9.1%	?	/	/
Cc1ccc(CN2CCN(/N=C/c3ccc(O)c(O)c3)CC2)cc1	7.31µM*	-18.9%	-25.2%	/	?	4.11µM*	14.1µM*	15.8µM*
Oc1c(CN2CCOCC2)cc(CN2CCOCC2)c(O)c1CN1CCOCC1	-1.1%	10µM*	/	/	1.68µM*	-9.1%	1.41µM*	?
Cc1ccc2cc(CN(CC(C)C)C(=O)C3CCCO3)c(=O)[nH]c2c1 (stereo unspecified)	-23.0%	2.9%	-2.0%	2.8%	-8.1%	-9.8%	-19.9%	-28.4%
O=[N+]([O-])c1cnc(Sc2ccncn2)c([N+](=O)[O-])c1	1.16µM*	/	/	/	1.19µM*	1.16µM*	-90.3%	?
Cc1ncc2c(c1CNC(=O)c1ccc3c(c1)OCO3)CCN(C(=O)c1ccc3ccccc3c1)C2	6.7%[9.04 µM]	/	/	/	/	-18.9%	/	/
